Test results from PubChem BioAssay.
Results with a measured potency or affinity are listed apart. Results filed as inconclusive are left out. Calls of active or inactive are those of the source.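 Rule for the calls: active = falling signal with fitted half-maximal potency no higher than twice the top valid tested dose; inconclusive = poor fit quality, or flat fit spanning -70% to -30%; inactive = potency over limit, rising signal, or flat fit inside 30%.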

Test: fungal growth arrest, C. neoformans – Alamar Blue, cherry-picks, dose response (AID 686998)
Conditions: Cryptococcus neoformans growth, 24 h; series mostly up to 35 µM; activity change, negative = inhibition: at the top concentration

| SMILES | activity change, negative = inhibition |
| --- | --- |
| CCCC#Cc1cnc2c(c1)C(=O)N([C@@H](C)CO)C[C@H](C)[C@H](CN(C)C(=O)Nc1cccc(F)c1)O2 | 33.9% (inactive) |
| Cc1nnc(NC(=O)CSc2ncnc3c2cnn3-c2ccccc2C)s1 | 36.4% (inactive) |
| CO[C@H]1CN(C)C(=O)c2ccc(NC(=O)C3CC3)cc2OC[C@@H](C)N(Cc2ccc(F)cc2)C[C@@H]1C | 20.2% (inactive) |
| CCNC(=O)C[C@@H]1CC[C@H]2[C@@H](COC[C@@H](O)CN2S(=O)(=O)c2ccccc2F)O1 | 8% (inactive) |
| Cc1ccc(NC(=O)C2(C)CCN2C(=O)C2CCCCC2)cc1C (stereo not drawn) | -15.7% (inactive) |
| C[C@H](CO)N1C[C@H](C)[C@@H](CN(C)C(=O)Nc2ccc(F)cc2)Oc2c(NS(=O)(=O)c3ccccc3)cccc2C1=O | -4.93% (inactive) |
| NC(=O)CN(c1ccccc1)S(=O)(=O)c1ccc(F)cc1 | -9.28% [at 42 µM] (inactive) |
| COc1cccc(C#Cc2cnc3c(c2)C(=O)N([C@H](C)CO)C[C@@H](C)[C@@H](CN(C)C(=O)C2CCOCC2)O3)c1 | -18.1% [at 30 µM] (inactive) |
| O=C(Cc1cccs1)N1CCN(c2ccc([N+](=O)[O-])cc2)CC1 | -5.76% (inactive) |
| O=C(NC[C@H]1[C@@H](c2ccccc2)[C@@H](CO)N1C(=O)C1CCC1)NC1CCCC1 | 9.02% (inactive) |
| CC(=O)c1cccc(NC(=S)NC2CCCCC2)c1 | -21.5% (inactive) |
| CCCNC(=O)C[C@@H]1CC[C@H]2[C@@H](COC[C@H](O)CN2Cc2ccccc2F)O1 | -26.3% (inactive) |
| C[C@@H]1CN([C@H](C)CO)C(=O)c2cc(-c3ccc(F)cc3)cnc2O[C@H]1CN(C)CC1CCCCC1 | 29.5% (inactive) |
| COc1ccc(S(=O)(=O)Nc2ccc3c(c2)C(=O)N([C@H](C)CO)C[C@@H](C)[C@@H](CN(C)C(=O)Nc2ccccc2)O3)cc1 | 38.1% (inactive) |
| O=C(NC(=S)Nc1ccc(CN2CCOCC2)cc1)c1ccc([N+](=O)[O-])cc1 | 7.18% (inactive) |
| CC(=O)N1[C@@H]2CN(S(=O)(=O)c3ccccc3F)c3ccccc3[C@@H]2[C@@H]1CO | 14% (inactive) |
| CC(=O)N1[C@@H]2c3ccc(-c4ccccc4)c(=O)n3C[C@H]1[C@H](CO)[C@H]2C(=O)Nc1ccccc1 | 23% (inactive) |

| SMILES | activity change, negative = inhibition |
| --- | --- |
| CO[C@@H]1CN(C)C(=O)c2cc(NS(=O)(=O)C3CCCCC3)ccc2OC[C@H](C)NC[C@@H]1C | -18.1% (inactive) |
| C[C@@H]1CN([C@@H](C)CO)C(=O)c2cc(NS(=O)(=O)c3ccccc3)ccc2O[C@H]1CN(C)C(=O)NC1CCCCC1 | -21.1% (inactive) |
| CC(C)NC(=O)Nc1cccc2c1O[C@@H](CN(C)C(=O)Nc1ccccc1)[C@@H](C)CN([C@@H](C)CO)C2=O | -17.9% (inactive) |
| O=C(C[C@@H]1CC[C@H]2[C@@H](COC[C@H](O)CN2Cc2ccccc2F)O1)NC1CCC1 | 6.72% (inactive) |
| O=C(C[C@H]1CC[C@H]2[C@@H](COC[C@@H](O)CN2C(=O)Nc2ccc(Cl)cc2)O1)N1CCCCC1 | 23.9% (inactive) |
| CC(Sc1ncnc2c1cnn2-c1ccccc1)C(=O)Nc1ccc(N2CCOCC2)cc1 (stereo not drawn) | -8.23% (inactive) |
| C[C@H](CO)N1C[C@H](C)[C@@H](CN(C)C(=O)c2cccc(F)c2)Oc2cc(-c3cncnc3)ccc2S1(=O)=O | -11.4% (inactive) |
| C[C@@H]1CN([C@@H](C)CO)S(=O)(=O)c2ccc(C#C[C@@H](C)O)cc2O[C@@H]1CN(C)C(=O)C1CCCCC1 | -2.24% (inactive) |
| COc1ccc(C#Cc2ccc3c(c2)O[C@H](CN(C)C(=O)Nc2cccc(OC)c2)[C@H](C)CN([C@@H](C)CO)S3(=O)=O)cc1 | 23.4% (inactive) |
| C[C@@H]1CN([C@@H](C)CO)C(=O)c2cc(NS(=O)(=O)c3cn(C)cn3)ccc2O[C@@H]1CN(C)C(=O)Nc1cccc2ccccc12 | -16.4% (inactive) |
| CC(C)NC(=O)N(C)C[C@@H]1OCCCC[C@H](C)Oc2ccc(NC(=O)c3ccccc3)cc2C(=O)N([C@H](C)CO)C[C@H]1C | -21% (inactive) |
| CNC[C@@H]1OCCCC[C@H](C)Oc2ccc(NC(=O)c3ccccc3)cc2C(=O)N([C@@H](C)CO)C[C@@H]1C | 32.9% (inactive) |
| N#C[C@@H]1[C@@H](c2ccccc2)[C@@H](CO)N1C(=O)Cc1ccccc1 | -5.94% (inactive) |
| C[C@H]1CN([C@@H](C)CO)C(=O)Cc2cc(NS(=O)(=O)c3ccc(F)cc3)ccc2O[C@@H]1CN(C)S(=O)(=O)c1ccc(F)cc1 | 40.2% (inactive) |
| CCCNC(=O)Nc1ccc2c(c1)C(=O)N(C)C[C@H](OC)[C@@H](C)CN(Cc1cccnc1)[C@H](C)CO2 | 15.3% [at 30 µM] (inactive) |
| C[C@@H]1CCCCO[C@@H](CN(C)S(=O)(=O)c2ccc(F)cc2)[C@@H](C)CN([C@@H](C)CO)C(=O)c2cc(NS(=O)(=O)c3ccc(F)cc3)ccc2O1 | -7.73% (inactive) |
